The source of these data is PubChem BioAssay.

Assay [1] is described as follows: inhibitors of TNFa-induced NFkB p65 translocation, primary screen, imaging, HUVEC, MLSMR starter and 10KST1 sets (AID 438;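 active = inhibition above 20% together with a positive visual image hit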;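 note: compound added about 3h40 before a 20 min TNFalpha stimulation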;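 for inhibition: signal is the nuclear over cytoplasmic p65 intensity ratio per well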). To be noted: HUVEC TNFa-induced p65 nuclear translocation; cell count: measured here: nuclei count (cytotoxicity indicator), at 2.08 µM; inhibition: at 2 µM, stronger effect = higher value, 0% TNFa-plus-vehicle, 100% no-TNFa wells.
The nature of assay [2]: reduction of polyQ htt aggregates in cells – imaging, exon1htt(103Q)mCFP cells, high-content imaging, primary screen (AID 483;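 active = visual image review flags a hit and inhibition of aggregation exceeds 20%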;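 note: compound exposure lasted 3 days before fixation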;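 for nuclei count: percent of the per-plate median nuclei count of sample wells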). To be noted: exon1htt(103Q)mCFP cell line, aggregate imaging, at 2 µM; inhibition of aggregation: stronger effect = higher value; nuclei count: measured here: cell count, toxicity.
Assay [3] in a line: endothelial E-selectin expression blockers – imaging, HUVEC, immunofluorescence, MLSMR starter and 10KST1 sets, primary screen (AID 487;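 active = visually confirmed hit in the image check and inhibition above 20%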;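 for inhibition: signal is fraction of cell area covered by stained E-selectin grains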;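 for nuclei count: 100% = median nuclei count of all wells on the same plate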). To be noted: HUVEC TNFalpha-induced E-selectin immunofluorescence imaging, at 2 µM; inhibition: stronger effect = higher value; nuclei count: measured here: cell number, toxicity.
The nature of assay [4]: Primary imaging screen for DUSP6 inhibitors that restore phospho-Erk in transfected HeLa cells, chemical complementation (AID 609;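 active = compounds giving at least 50% inhibition in the cell-based MKP-3 phosphatase rescue imaging test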;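 for inhibition: phospho-Erk level distribution per well compared with pooled transfected vehicle control wells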). To be noted: HeLa MKP-3 transfected, phospho-Erk imaging KS statistic, at 10 µM, cells stimulated with TPA for 15 min.
Assay [5] concerns the target Dual specificity protein phosphatase 6 (Homo sapiens) (UniProt Q16828). The description is as above. Conditions: HeLa MKP-3 transfected, phospho-Erk imaging KS statistic; at 10 µM; stronger effect = higher value; cells stimulated with TPA for 15 min.
The target in assay [6] is Voltage-gated potassium channel subunit beta-2 (Rattus norvegicus) (UniProt P62483). In words: inhibitors of rat Kvbeta2 reductase activity – biochemical, NADPH fluorescence, primary screen (AID 622;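 active = fluorescence slope higher than the sample average by over 3 SD, cut at about -0.22 in these data, passing the limit was not always enough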;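 note: slope of raw intensity against log time taken from 70 to 1610 s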). To be noted: recombinant KvBeta, 4-cyanobenzaldehyde reduction, at 10 µM, stronger effect = higher value.
Assay [7] has the same target. Nature of the assay: enhancers of rat Kvbeta2 NADPH turnover – biochemical, NADPH fluorescence, primary screen (AID 623;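 active = NADPH fluorescence slope more negative than the mean of all samples by about 3 SD, 99.7% confidence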;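 note: fluorescence intensity change per second fitted from 20 to 320 s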). Conditions: Recombinant KvBeta, NADPH fluorescence decrease slope, 10 min; at 10 µM; stronger effect = lower value.
Assay [8] deals with Alpha-2C adrenergic receptor (Homo sapiens) (UniProt P18825). Nature of the assay: compounds altering alpha2C-coupled GIRK flux – cell-based, HEK293 alpha2C/GIRK1/2, thallium flux, primary screen (AID 624;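 active = fluorescence slope after compound addition differing from the mean of all screened samples at 99.7% confidence, in either direction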;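 note: slope of fluorescence ratio to pre-addition baseline per second over 15 to 24 s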). To be noted: thallium flux BTC fluorescence, at 10 µM, actives lie on both sides.
Assay [9] in a line: inhibitors of larval lipid processing in zebrafish, primary screen, whole organism, PED6 fluorescence, gall bladder and intestine (AID 686;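 active = a full or partial loss of lipid-probe fluorescence in the fish gall bladder, intestine or both, judged by eye; inactive = no fluorescence loss, or compound toxic to the fish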;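 note: larvae 5 to 7 days old with five fish per well; signal comes from phospholipase A2 cleavage of quenched PED6 carried via bile; overnight exposure to compound and PED6 before scoring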). Conditions: Zebrafish larvae PED6 lipid processing, fluorescence scoring; screened at 20 µM (by protocol).
A short description of assay [10]: loss of swimming-algae plug formation – whole organism, Chlamydomonas reinhardtii, WT vs cilia-less mutant, absorbance, 96-well, primary screen (AID 463189).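 Note: 0% = wild type cc124 cells in DMSO and 100% = ciliumless bld1 mutant cells.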 To be noted: Chlamydomonas reinhardtii gravitaxis, OD600 absorbance, 2 days; at 10 µM; stronger effect = higher value.
Assay [11] in a line: blockers of RIG-like receptor reporter activation – cell-based, Sendai virus stimulus, luciferase, 10K MLSCN set, TLR/RLR signaling modifier project, primary screen (AID 602276;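 active = inhibition at or above 50% at 10 µM; inactive = inhibition below 50%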;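 note: firefly luciferase from ISG56 promoter only with Renilla not read in this screen; 0% = Sendai virus plus DMSO and 100% = medium plus DMSO without virus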). Conditions: HEK293 RL24 IRF3 luciferase reporter, at 10 µM, stronger effect = higher value. (In general: Reporter assays use an easily measured gene product as a stand-in for the process of interest.)
A short description of assay [12]: TLR3 IRF3 reporter activation blockers – cell-based, poly I:C stimulus, luciferase, 10K MLSCN set, primary screen (AID 602277;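 active = inhibition of the reporter signal at or above 50%; inactive = inhibition below 50%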). Conditions: HEK293-TLR3 RL24 IRF3 luciferase reporter, at 10 µM, stronger effect = higher value.
Setting [13] is: measured here: cell density z-score.
The mark [14] stands for this setting: measured here: nuclear c-Myc green intensity z-score.
The mark [15] stands for this setting: measured here: nuclear pErk red intensity z-score, stronger effect = higher value.

The structures appear in SMILES notation. “And” between values parts separate entries of the source, which are not always exact repeats. Equal entries are not always repeated. The source made the active and inactive calls.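 Rule for the calls, unless noted: active = inhibition at or above 50% relative to wild type and mutant plate controls; inactive = inhibition below 50%.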

Chain of Dual specificity protein phosphatase 6 (Homo sapiens) (Q16828 whole entry, looked up): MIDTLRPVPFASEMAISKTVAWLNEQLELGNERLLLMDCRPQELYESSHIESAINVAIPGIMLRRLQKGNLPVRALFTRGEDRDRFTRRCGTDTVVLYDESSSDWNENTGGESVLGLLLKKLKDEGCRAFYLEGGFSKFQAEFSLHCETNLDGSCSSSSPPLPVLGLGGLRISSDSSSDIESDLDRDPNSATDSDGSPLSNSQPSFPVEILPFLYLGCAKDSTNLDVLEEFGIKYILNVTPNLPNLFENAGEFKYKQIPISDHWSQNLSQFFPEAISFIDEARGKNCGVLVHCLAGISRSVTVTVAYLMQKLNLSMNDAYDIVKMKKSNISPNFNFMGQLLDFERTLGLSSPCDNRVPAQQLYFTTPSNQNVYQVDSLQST
Chain of Voltage-gated potassium channel subunit beta-2 (Rattus norvegicus) (P62483 whole entry, looked up): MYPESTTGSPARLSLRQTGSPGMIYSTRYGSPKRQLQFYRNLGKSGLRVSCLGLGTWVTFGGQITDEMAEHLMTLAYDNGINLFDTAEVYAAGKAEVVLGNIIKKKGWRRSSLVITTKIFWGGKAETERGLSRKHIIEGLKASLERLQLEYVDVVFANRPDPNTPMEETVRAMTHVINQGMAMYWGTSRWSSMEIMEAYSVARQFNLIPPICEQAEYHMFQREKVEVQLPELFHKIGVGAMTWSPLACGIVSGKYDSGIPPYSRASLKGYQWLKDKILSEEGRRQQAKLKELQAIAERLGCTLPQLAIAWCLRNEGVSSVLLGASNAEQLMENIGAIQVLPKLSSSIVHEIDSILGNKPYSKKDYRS
Chain of Alpha-2C adrenergic receptor (Homo sapiens) (P18825 whole entry, looked up): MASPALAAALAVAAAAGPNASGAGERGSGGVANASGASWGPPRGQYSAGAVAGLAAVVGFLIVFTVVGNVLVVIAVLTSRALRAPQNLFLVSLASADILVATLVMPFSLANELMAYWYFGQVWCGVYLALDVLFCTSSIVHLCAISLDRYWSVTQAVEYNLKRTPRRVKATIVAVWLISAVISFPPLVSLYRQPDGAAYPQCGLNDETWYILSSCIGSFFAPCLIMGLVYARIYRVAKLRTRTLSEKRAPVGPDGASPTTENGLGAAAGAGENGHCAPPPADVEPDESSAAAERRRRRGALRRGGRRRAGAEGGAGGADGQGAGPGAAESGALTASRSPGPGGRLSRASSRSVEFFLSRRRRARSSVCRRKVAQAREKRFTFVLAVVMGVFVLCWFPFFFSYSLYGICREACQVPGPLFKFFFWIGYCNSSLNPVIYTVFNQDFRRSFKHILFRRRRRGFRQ

Regarding `O=C(O)CC1SC(=Nc2cccc(C(F)(F)F)c2)NC1=O` (stereo not given), the cell count in assay [1] stood at 447. The inhibition (in general, the relative decrease from the control value, in per cent) in [1] was -2.2% (inactive); in assay [3] it was -42.6% (inactive); in [5], 3.42% (inactive); in [10], 34.2% (inactive); in assay [11], 19.6% (inactive); in assay [12] it was 19.9% (inactive). The inhibition of aggregation in assay [2] was 3.4% (inactive). Also, the values for the nuclei count in assay [2] and in assay [3] were 95.3% and 105%, respectively. Further, the z-score is -0.141 in assay [4] (setting [13]), 1.56 in assay [4] (setting [14]) and 0.654 in [4] (setting [15]). For the same molecule, the fluorescence slope in assay [6] is -0.448 (inactive). The NADPH fluorescence slope in assay [7] is 1.4e-05 (inactive). In [8], the slope was 0.0048 (inactive). In addition, the call in assay [9] was inactive.
As for `CC(=O)[C@H]1[C@H](C#N)C[C@H]2[C@@H]3CC=C4C[C@@H](O)CC[C@]4(C)[C@H]3CC[C@@]21C`, in [1], the cell count turned out to be 645. Moreover, the inhibition is -9.3% (inactive) in assay [1]; -91.5% (inactive) in [3]; -2.46% (inactive) in assay [5]; 14.4% (inactive) in assay [10]; 10.7% (inactive) in assay [11]; 42.4% (inactive) in assay [12]. Moreover, the inhibition of aggregation in [2] is -4.8% (inactive). The results for the nuclei count in assay [2] and in assay [3] were 106% and 119%, respectively. Further, the z-score was 0.975 in [4] (setting [13]), -0.917 in [4] (setting [14]) and -0.46 in [4] (setting [15]). The fluorescence slope in assay [6] was -0.457 (inactive). Besides, in [7], the NADPH fluorescence slope was -4e-05 (inactive). Moreover, the slope in assay [8] was 0.00539 (inactive). Besides, in [9], the result was inactive.
For `Cn1nnc2c(sc3nc(N4CCOCC4)c4c(c32)CCCC4)c1=O`, in assay [1], the cell count worked out at 611. The inhibition in assay [1] was -5.6% (inactive); in assay [3], -120% (inactive); in assay [5], 28.6% (inactive); in [10], -8.88% (inactive); in assay [11] it was -5.47% (inactive); in assay [12] it was -2.11% (inactive). Also, in assay [2], the inhibition of aggregation was 21.6% (inactive). The nuclei count in assay [2] was determined as 109%; in [3], 114%. For the same molecule, the z-score in assay [4] (setting [13]) was 3.22; in assay [4] (setting [14]) it was -0.738; in assay [4] (setting [15]), -2.88. Moreover, in assay [6], the fluorescence slope was -0.348 (inactive). Also, the NADPH fluorescence slope in assay [7] was -2.4e-05 (inactive). For the same molecule, in [8], the slope is 0.00477 (inactive). Besides, in [9], the molecule was called inactive.
As for `Nc1nc(Cl)nc2c1ncn2[C@@H]1O[C@H](CO)[C@@H](O)[C@H]1O`, the cell count in assay [1] was found to be 493. Besides, the inhibition in assay [1] is -14.6% (inactive); in [3] it was -20.3% (inactive); in assay [5], 7.39% (inactive); in [10], 13% (inactive); in [11], 16.8% (inactive); in [12], 39% (inactive). In addition, in assay [2], the inhibition of aggregation was 16.9% (inactive). Further, the nuclei count in [2] was found to be 88.7%; in assay [3] it was 117%. The results for the z-score in assay [4] (setting [13]), in assay [4] (setting [14]) and in [4] (setting [15]) were 0.919, 0.297 and -0.425, respectively. Also, in [6], the fluorescence slope was -0.439 (inactive). In assay [7], the NADPH fluorescence slope was 2.4e-05 (inactive). Further, the slope in assay [8] is 0.00614 (inactive). The call in [9] was inactive.
As to `Cc1c(CCC#N)c(N2CCN(C3CCCCC3)CC2)n2c(nc3ccccc32)c1C#N`, the cell count in [1] amounted to 433. The inhibition in assay [1] is -14.4% (inactive); in assay [3] it was -38.1% (inactive); in assay [5], 13.7% (inactive); in [10], 8.11% (inactive); in assay [11] it was 19.2% (inactive); in [12], 17.3% (inactive). Moreover, the inhibition of aggregation in assay [2] is 14.6% (inactive). The nuclei count in assay [2] came to 98.9%; in [3], 128%. Moreover, the results for the z-score in assay [4] (setting [13]), in [4] (setting [14]) and in assay [4] (setting [15]) were 0.167, -0.385 and -0.671, respectively. Also, the fluorescence slope in assay [6] was -0.236 (inactive). Besides, the NADPH fluorescence slope in assay [7] is -5.2e-06 (inactive). The slope in [8] is 0.00599 (inactive). Moreover, the outcome in assay [9] was inactive.
Take `C[C@]12CCC(=O)C=C1CC[C@@H]1[C@@H]2[C@@H](O)C[C@@]2(C)[C@H]1CC[C@]2(O)C(=O)COC(=O)CCC(=O)O`: the cell count in [1] was 638 and 636. In addition, the inhibition in assay [1] was 1.3% (inactive) and -6.2% (inactive); in assay [3], -73.5% (inactive) and -140% (inactive); in assay [5], 7.39% (inactive) and 11.3% (inactive); in assay [10] it was 1.85% (inactive) and -7.48% (inactive) and -3.81% (inactive); in assay [11] it was 5.11% (inactive) and 1.12% (inactive); in assay [12], 30.2% (inactive) and 30.8% (inactive). The inhibition of aggregation in [2] was -14.6% (inactive) and 5.9% (inactive). Also, the nuclei count was 81.4% and 75.3% in assay [2]; 113% and 141% in [3]. In addition, the z-score in [4] (setting [13]) is -0.295 and 0.975; in assay [4] (setting [14]), -0.899 and -0.385; in [4] (setting [15]), -0.0646 and -0.0458. In addition, the fluorescence slope in assay [6] is -0.492 (inactive) and -0.463 (inactive). Moreover, in [7], the NADPH fluorescence slope is -9e-05 (inactive) and -1.6e-05 (inactive). Besides, in assay [8], the slope was 0.00441 (inactive) and 0.00453 (inactive). Further, the molecule was called inactive in [9].
Regarding `CCc1cc2c(=O)c(-c3cscn3)coc2cc1O`, the cell count in assay [1] came out at 406. For the same molecule, the inhibition was -6.1% (inactive) in assay [1]; -99% (inactive) in assay [3]; 1.98% (inactive) in [5]; -8.67% (inactive) in assay [10]; 20.6% (inactive) in assay [11]; 26.3% (inactive) in [12]. Further, the inhibition of aggregation in assay [2] was -9.9% (inactive). For the same molecule, the results for the nuclei count in [2] and in [3] were 59.7% and 103%, respectively. Also, the z-score was -2.75 in assay [4] (setting [13]), 2.51 in [4] (setting [14]) and -1.53 in [4] (setting [15]). In addition, the fluorescence slope in assay [6] is -0.528 (inactive). The NADPH fluorescence slope in [7] is 4e-05 (inactive). The slope in [8] is 0.00552 (inactive). The result in assay [9] was inactive.
As for `CCN(CC)CCOC(=O)C(c1ccccc1)c1ccccc1`, the cell count in [1] was determined as 533. The inhibition in assay [1] is -8.8% (inactive); in [3] it was -7.9% (inactive); in [5], 7.39% (inactive); in [10], -5.27% (inactive); in [11], 9.86% (inactive); in assay [12], 40.1% (inactive). Moreover, in assay [2], the inhibition of aggregation is 19.8% (inactive). The nuclei count in [2] came out at 104%; in [3] it was 122%. Also, the z-score was -0.21 in assay [4] (setting [13]), -0.778 in assay [4] (setting [14]) and -0.535 in assay [4] (setting [15]). In assay [6], the fluorescence slope was -0.478 (inactive). Further, the NADPH fluorescence slope in assay [7] was -3.2e-05 (inactive). Moreover, the slope in assay [8] was 0.00418 (inactive). The outcome in [9] was inactive.
For `COc1ccc(C2/C(=C(/O)c3ccccc3)C(=O)C(=O)N2c2ncccn2)cc1OC` (stereo not given), the cell count in assay [1] is 460. Also, the inhibition in assay [1] was -0.7% (inactive); in assay [3], -7.4% (inactive); in [5], 11.4% (inactive); in [10] it was -1.92% (inactive); in assay [11] it was 7.62% (inactive); in [12], 3.83% (inactive). In addition, the inhibition of aggregation in assay [2] is 2.3% (inactive). Moreover, the figures for the nuclei count in [2] and in assay [3] were 108% and 151%, respectively. The z-score in assay [4] (setting [13]) was -0.394; in assay [4] (setting [14]), 1.14; in assay [4] (setting [15]) it was -0.858. In addition, in [6], the fluorescence slope was -0.338 (inactive). Further, the NADPH fluorescence slope in [7] is -3.2e-05 (inactive). Besides, in assay [8], the slope was 0.00532 (inactive). Further, the molecule was called inactive in [9].
Take `CSc1ccc2c(c1)N(CCC1CCCCN1C)c1ccccc1S2` (stereo not given): in [1], the cell count amounted to 643. Further, the inhibition was -2.7% (inactive) in assay [1]; -54.8% (inactive) in [3]; -4.44% (inactive) in assay [5]; 77.2% (active) and 160% (active) in assay [10]; 32% (inactive) in assay [11]; 30% (inactive) in assay [12]. Besides, the inhibition of aggregation in assay [2] is 4.7% (inactive). Further, the nuclei count was 89.1% in assay [2] and 119% in assay [3]. Also, the z-score in [4] (setting [13]) turned out to be 0.315; in assay [4] (setting [14]) it was 3.44; in [4] (setting [15]) it was 1.46. Besides, the fluorescence slope in [6] is -0.555 (inactive). The NADPH fluorescence slope in assay [7] was -5.2e-05 (inactive). Also, the slope in assay [8] is 0.00348 (inactive). In addition, the molecule was classed as inactive in [9].
